# Only some compounds are listed: those with a hit (about 5.9% of all), similar ones and a draw of the others.
# AHR act: human AHR activation | actives 2.5% (n = 320,000) | AHR-responsive luciferase reporter cells, luminescence | P35869 | activation, % at 5 µM; in the data active = activation above about 47%;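 also: 0% = vehicle wells and 100% = reference agonist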
# HSP90 refold inh: blocks HSP90-mediated luciferase refolding in reticulocyte lysate. Rabbit reticulocyte lysate, luciferase refolding luminescence, 3 h. inhibition, % at 5.6 µM. actives 0.91% (n = 290,000);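 active = inhibition above the screen-wide mean plus 3 SD, computed separately per campaign, cut at about 16% in these data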;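 also: 0% = DMSO wells and 100% = 60 µM geldanamycin wells; inhibitors lower the luminescence because luciferase stays unfolded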
# HSF1 inh: HSF1 inhibition; NIH3T3-HGL HSE-luciferase, MG132-induced, luminescence 8 h; hits give low values; activity change, negative = inhibition, % at 7.5 µM (by protocol); actives 0.77% (n = 300,000); AID 2098;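 active = more than half of replicate wells show activity change below -50%, luminescence cut by over half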;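 also: luciferase reports HSF-1 transcriptional activity via heat shock element; 0% = median of DMSO wells and -100% = zero luminescence signal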
# HSF-1 act: increases HSF-1 driven luciferase reporter signal; NIH3T3-HGL HSF-1 luciferase reporter, MG132, 8 h; 100% = twice DMSO control signal; activation, % at 9 µM; actives 1.7% (n = 300,000); AID 504408;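 active = mean replicate activation of at least 50% with a set share of replicates each reaching 50%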;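 also: 0% = median of the neutral control wells and 100% = twice that signal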
# GAA850 FXN act: increases GAA850 frataxin promoter reporter activity | actives 0.56% (n = 360,000) | activation, % at 6 µM | HEK293 lucGAA850 FXN promoter luciferase reporter, 24 h; percent of 10 µM SAHA response;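 active = activation above the average of all compounds screened plus 3 SD, cutoff fixed separately per campaign, cut at about 7.5% in these data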;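 also: 0% = DMSO wells and 100% = 10 µM SAHA wells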
# DAX1 inh: inhibits human nuclear receptor DAX1; inhibition, % at 6.75 µM; actives 0.99% (n = 340,000); P51843; HEK293 Gal4-DAX1 luciferase reporter, luminescence;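 active = inhibition above the mean over all tested compounds plus 3 SD, cut at about 4.2% in these data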;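 also: 0% = DAX1-transfected cells with DMSO and 100% = empty-vector control cells with DMSO; inhibition shows as a rise in luminescence from relieved DAX1 repression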
# * hit, by the source's call; / = no result given.
SMILES,AHR act,HSP90 refold inh,HSF1 inh,HSF-1 act,GAA850 FXN act,DAX1 inh
COc1ccc(Cl)cc1C(=O)n1cnc2ccccc21,11,-3,3,4,4,0
COc1ccc(-c2cc(COc3ccccc3)on2)cc1,-2,-3,38,35,6,2
CCOC(=O)C(=Cc1ccc(-n2ccnc2)cc1)C(=O)OCC,1,1,72,128*,-3,-2
O=C(NCc1ccc(Cl)c(Cl)c1)c1cc(C2CCCCN2C(=O)c2ccccn2)on1 (stereo unspecified),/,/,/,/,2,/
N#C/C(=C/c1ccc(N2CCOCC2)o1)c1ccc(Br)cc1,3,3,80,94*,16*,-1
CCOC(=O)C1(C)CCCCCN1C(=O)c1ccc(Cl)nc1 (stereo unspecified),/,/,/,/,0,/
Cc1ccc(-c2noc(CNC(=O)c3ccc4c(c3)OCO4)n2)cc1,10,-2,2,-20,1,-1
CCCC(NS(=O)(=O)c1ccc(-c2ccc(=O)[nH]n2)s1)c1cccs1 (stereo unspecified),2,-1,-4,-8,-2,1
CC1CCCCC1NC(=O)COC(=O)c1ccc2c(=O)n3c(nc2c1)CCC3 (stereo unspecified),1,/,/,/,0,0
CCN(CCNC(=O)CN1CCN(Cc2ccc(Cl)cc2)C1=O)c1ccccc1,11,-2,49,70*,-3,-1
CCCC/C(O)=C1\C(=O)CC(C)(C)CC1=Nc1ccc(N)cc1,1,-5,-2,-5,1,6.0*
O=C(NC(=S)NCCC1=CCCCC1)c1ccc(Br)o1,26,0,7,3,4,0
CCOc1ccc(C(=O)NCC(=O)OCC(=O)Nc2nnc(-c3ccccc3)o2)cc1,-1,/,/,/,2,1
O/N=C\c1ccc(-c2ccccc2)o1,6,-5,15,38,4,4
COc1ccc(CNC(=O)COC(=O)c2ccccc2OCC(=O)Nc2ccc(SC(F)F)cc2)cc1,0,0,-13,-32,1,6.5*
Cc1ccc(NC(=O)CSc2ncccn2)cc1F,2,3,12,1,3,5.7*
Nc1cc2sc(-c3ccc(C(=O)O)cc3)nc2cc1Cl,-6,18*,-3,-8,3,-1
O=C(COc1ccc(Br)cc1)NCCN1CCCC1,0,-2,-1,-5,0,2
C[C@H](CO)N1C[C@H](C)[C@H](CN(C)C(=O)CCC(F)(F)F)OCc2cnnn2CCCC1=O,/,/,/,/,2,2
CCOc1ccc(-n2c(=S)sc3c(=O)[nH]c(SCC(=O)NC(C)CC)nc32)cc1 (stereo unspecified),0,0,42,72*,-1,0
O=C(COc1ccc(Cl)cc1Cl)c1ccc[nH]1,10,1,21,16,5,8.0*
CN(C)C(=O)CSc1cnc2ccccc2n1,9,-1,-3,4,-1,1
Cc1nc(Nc2ccc(Cl)cc2)c(C#N)c(=O)[nH]1,71*,1,-2,10,5,1
CCOC(=O)c1[nH]c2ccccc2c1NC(=S)Nc1ccccc1,49*,1,-8,-23,3,1
Cc1ccc(N2C(=O)C(CC(=O)Nc3cccc(F)c3)N(C3CC3)C2=O)cc1 (stereo unspecified),1,-2,1,20,3,0
SMILES,AHR act,HSP90 refold inh,HSF1 inh,HSF-1 act,GAA850 FXN act,DAX1 inh
C[C@H](CO)N1C[C@H](C)[C@@H](CN(C)S(=O)(=O)c2ccccc2C#N)OCc2cnnn2CCCC1=O,/,/,/,/,0,0
O=C(Nc1cc(Cl)ccc1-n1cncn1)c1ccco1,32,0,-3,-1,2,0
COc1cccc(NC(=O)CNC(=O)[C@@H]2Cc3ccccc3CN2C(=O)OC(C)(C)C)c1,3,-1,3,1,-1,1
CC(C)NC(=O)C1(C)CCN1Cc1cccc(Cl)c1 (stereo unspecified),/,/,/,/,-2,/
COc1ccc(-n2c(SCC(=O)Nc3ccc(NC(C)=O)cc3)nc3c([nH]c4ccccc43)c2=O)cc1OC,41,4,5,8,1,0
Cc1n[nH]c(C)c1CN(C)C(=O)C1CCC(=O)N(CC2CCCCC2)C1 (stereo unspecified),-1,-2,-6,-2,0,1
